Measured values taken from the supplement of paper PMC6805474.

test system: Schistosoma mansoni schistosomula (LE); assay: XTT viability relative to DMSO control; higher = more viable (less active); conditions: 72 h; 10 µM
Protocol: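 XTT/PMS was then added for a further 24 h (72 h total) and A450 was read. % viability = (sample - heat-killed control)/(DMSO control - heat-killed control) x 100, from duplicate wells in two independent experiments.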

SMILES | XTT viability [%]
Nc1nc2ccc(-c3cncc(Oc4ccc(F)cc4)c3)cc2[nH]1 | 111
O=C(Nc1nnc(-c2ccc(Cl)cc2)o1)c1cccc(C(F)(F)F)c1 | -9.98
COc1cc(C(F)(F)F)nc2ccc(C)c(N)c12 | 79.3
CC(C)(C)n1nc(Cc2ccc(F)c(Cl)c2)c2c(N)ncnc21 | 98.7
FC(F)(F)c1ccc(N(c2cccnc2)C2CCN(c3ccc(C(F)(F)F)cn3)CC2)cc1 | 77.5
CCC(NC(=O)c1ccccc1NC(=O)c1ccc(C)cc1)C(=O)OC (stereo not given) | 82.9
COc1ccc(Cn2cnc3c(-c4ccco4)nc(Cl)nc32)cc1 | 98.6
O=S(=O)(c1ccc(Cl)cc1)N1CCN(C(=S)NCc2ccco2)CC1 | 75.2
CCC(=O)Nc1ccccc1C(=O)Nc1ccccn1 | 87.3
CC(C)C(Oc1cccc2ccccc12)C(=O)O (stereo not given) | 108
CCOC(=O)c1noc(N)c1-c1ccccc1 | 94.1
Cc1cc(NC(=O)c2ccc(S(=O)(=O)N(Cc3ccccc3)C(C)C)cc2)no1 | 106
COc1ccc(CCN2CCC(NCc3cccc(N(C)C)c3)CC2)cc1 | 98.6
CS(=O)(=O)c1ccc(C(=O)N(CC2CCCO2)c2nc3ccccc3s2)cc1[N+](=O)[O-] (stereo not given) | -7.96
N=C(N)Nc1ccc(-c2ccc(-c3ccc(NC(=N)N)cc3Cl)o2)c(Cl)c1 | 61.7
O=C(COc1cccc(F)c1)Nc1nc(-c2ccccn2)cs1 | 68.1
CCOC(=O)c1c(NC(=O)c2c(F)c(F)c(F)c(F)c2F)sc(C(N)=O)c1C | -3.42
FC(F)(F)c1cnc(Sc2nnc(-c3ccncc3)o2)c(Cl)c1 | 74
COC(=O)c1c(NC(=O)c2c(F)c(F)c(F)c(F)c2F)sc2c1CCCCC2 | 0.615
COc1ccc(-c2nnc3ccc(-c4cccc(C(C)C)c4)cn23)cc1OC | 14.7

SMILES | XTT viability [%]
Nc1cccnc1Nc1ccc(Cl)cc1 | 157
CC(C)(C)C1CCC(CC2=C(O)C(=O)c3ccccc3C2=O)CC1 (stereo not given) | 71.7
COc1ccc(C(=N)N)cc1-c1cn(-c2ccc(C(=N)N)cc2)nn1 | 69.3
COc1ccc(C2(C(=O)Nc3ccc(Br)cc3)CCCC2)cc1 | 91
CC[C@H](CO)NCCN[C@H](CC)CO | 78.3
Cc1nnc(NCc2cccc(Cl)c2)c2ccccc12 | 102
C[C@H](c1ccc2c(c1)CCCC2)N(C)c1ncc2c(N)nc(N)nc2n1 | 39.1
CC(=O)Oc1ccccc1C(=O)Nc1ncc([N+](=O)[O-])s1 | 102
CN1CCN(c2cc(-c3ccc(F)cc3)nc(-c3ccncc3)n2)CC1 | 63
COc1ccc(-c2cnc3cnc(-c4cccc(OC(C)C)c4)cn23)cc1 | 39
CCOC(=O)NC(=O)c1ccsc1NC(=O)c1nc2ccccc2s1 | 134
C[C@H]1c2cccc(O)c2C(=O)C2=C(O)[C@]3(O)C(=O)C(C(N)=O)=C(O)[C@@H](N(C)C)[C@@H]3[C@@H](O)[C@@H]21 | 165
COc1cc(-c2cc(-c3ccc(S(C)(=O)=O)cc3)cnc2N)ccc1O | 139
CC(=O)Nc1ccc(NC(=O)c2cc(-c3cc(Cl)ccc3O)[nH]n2)cc1 | 94.2
CN1CCCN(C(c2ccccc2)c2ccc(Cl)cc2)CC1 (stereo not given) | 67.9
O=C(NCc1ccoc1)N1CCN(Cc2ccc3c(c2)OCO3)CC1 | 76.2
CNC(=O)C1Cc2ccccc2N1C(=O)Cc1ccc(F)cc1 (stereo not given) | 84.2
O=C(c1ccc(F)cc1)N(CCNc1ccccc1)c1ccccc1 | 126
Clc1ccc(Cl)c(CO[C@H]2CCCC[C@@H]2n2ccnc2)c1 | 109
Cc1nn(C)cc1C(C)Nc1nncc(-c2ccc(C(F)(F)F)cc2)n1 (stereo not given) | 77.5
